Data taken from ChEMBL document CHEMBL1157539, “Thousands of chemical starting points for antimalarial lead identification” (Nature, 2010).

Assays:
Format in all cases: functional
Plasmodium falciparum [1] = experiment: GSK_TCMDC: Inhibition of Plasmodium falciparum 3D7 in whole red blood cells, using parasite LDH activity as an index of growth. Test compounds present at 2uM
Plasmodium falciparum [2] = experiment: GSK_TCMDC: Inhibition of Plasmodium falciparum Dd2 in whole red blood cells, using parasite LDH activity as an index of growth. Test compounds present at 2uM
HepG2 = experiment: GSK_TCMDC: Percent inhibition of human HepG2 cell line. Test compounds present at 10uM.

Compound | Inhibition (Plasmodium falciparum [1]) | Inhibition (Plasmodium falciparum [2]) | Inhibition (HepG2)
CC1(C)NC(N)=NC(=N)N1OCc1cc(Cl)cc2c1OCOC2.Cl | 95% | 64% | 65%
NCc1ccc(CNCc2cccc(-c3cccc(-c4nc5ccccc5[nH]4)c3)c2)cc1.O=C(O)C(F)(F)F | 100% | 11% | 7%
Cl.Nc1nc(N)c2c(ccc3c2ccn3C2CCCCC2)n1 | 97% | 46% | 67%
FC(F)(F)c1ccc2[nH]c(-c3ccc(-c4cccc(CNCCc5cccnc5)c4)s3)nc2c1.O=C(O)C(F)(F)F | 100% | 98% | 26%
CC(=O)Nc1ccc(OCCCN(Cc2ccccc2OC(F)(F)F)c2ccc(C(F)(F)F)c(C#N)c2)c(Cl)c1 | 91% | 80% | 5%
Clc1ccc(-c2csc3ncnc(Cl)c23)cc1 | 94% | 95% | 0%
O=C(Nc1cccc(CN2CCCN(Cc3ccc(F)cc3)CC2)c1)c1ccc(Cl)c(Cl)c1.O=C(O)C(F)(F)F | 95% | 17% | 27%
CC1=C(C(=O)Nc2cc3cn[nH]c3cc2F)C(c2cccc(O)c2F)CC(=O)N1 (centres undefined) | 97% | 98% | 1%
Cc1ccccc1C1CCN(C2CCC(NC(=O)c3ccc(-c4cccc(C(F)(F)F)c4)o3)CC2)CC1 (centres undefined) | 99% | 100% | 56%
COc1cc2c(cc1NC(=O)CN1CCN(C(=O)c3ccco3)CC1)oc1ccccc12 | 96% | 96% | 13%
CC(=O)Nc1ccc(CN2CCC(CNC(=O)c3cc(-c4cccc(Cl)c4)cs3)C2)cc1.O=C(O)C(F)(F)F (centres undefined) | 91% | 1% | 24%
COc1ccc(-c2cccc(NC(=O)c3cccc(C#N)c3)c2)cc1CN1CCCC1.O=C(O)C(F)(F)F | 98% | 32% | 28%
O=C(NCCCCN1CCC(c2ccc([N+](=O)[O-])cc2)CC1)c1ccc(NC(=O)c2ccc(Cl)cc2)cc1 | 100% | 55% | 15%
O=C(Nc1ccc(N2CCN(Cc3cccc(F)c3)CC2)cc1)c1cccs1.O=C(O)C(F)(F)F | 95% | 92% | 0%
CCN(CCCN1CCCC1)c1cc(C)nc(Nc2ccc(Cl)cc2)n1.O=C(O)C(=O)O | 100% | 12% | 5%
Cc1ccc(NC(=O)c2ccc3ncccc3c2)cc1OC1CCN(Cc2ccsc2)C1.O=C(O)C(F)(F)F (centres undefined) | 88% | 49% | 5%
O=C(Cc1ccc[n+]([O-])c1)Nc1ccc(-c2cccc(-c3nc4cc(C(F)(F)F)ccc4[nH]3)c2)cc1 | 92% | 49% | 16%
COc1ccc(Oc2cnc(N)nc2N)c(C(C)C)c1 | 97% | 0% | 58%
Nc1c2ccccc2nc2ccc(Cl)cc12 | 100% | 100% | 55%
CN(C)CCOc1ccc(-c2cc(-c3ccc(Cl)c(O)c3)c(-c3ccncc3)o2)cc1.Cl | 100% | 99% | 39%
COc1c(Br)cc(Br)cc1-c1ccc(CN2C3CCCC2CCC3)[nH]1.Cl | 88% | 83% | 42%
O=S(=O)(Nc1cccc(CCN2CCCCC2CCN2CCCC2)c1)c1ccc2ccccc2c1 (centres undefined) | 91% | 40% | 22%
COc1cccc(C2CCCN(CCCCNC(=O)c3ccc(NC(=O)c4ccc(Cl)cc4)cc3)C2)c1 (centres undefined) | 95% | 6% | 24%
C=C[C@]1(C)C[C@@H](OC(=O)CSC2CN3CCC2C3)[C@@]2(C)C3C(=O)CC[C@@]3(CC[C@H]2C)[C@@H](C)[C@@H]1O.Cl (some centres undefined) | 91% | 75% | 18%
CCCCCc1cc(OC(=O)CCCN(CC)CC)c2c(c1)OC(C)(C)C=C2C1=CCN(Cc2ccc3ccccc3c2)CC1 | 100% | 92% | 94%
Cc1cc(=NN=Cc2ccccc2F)c2ccccc2[nH]1 | 100% | 81% | 14%
Nc1cc(-c2cccc(Cl)c2)nn1-c1ccnc2cc(Cl)ccc12 | 99% | 33% | 0%
CCNc1cc(C(=O)N[C@@H](Cc2ccccc2)[C@H](O)CNCc2cccc(-c3cncnc3)c2)cc(N2CCCC2=O)c1.O=C(O)C(F)(F)F | 97% | 96% | 5%
